Assay outcomes from PubChem.
ClpP mod: qHTS Assay for Activators of ClpP; ATP-dependent Clp protease proteolytic subunit (Bacillus subtilis (strain 168)), P80244; purified B. subtilis ClpP, FRET peptide cleavage, 20 min; Potency, µM (series often up to 57.5 µM), for inactives: at the highest dose activity change, negative = active; 340,000 compounds, 1.9% hits; AID 651965, 2013; active means well fitted falling curve with a large enough effect; inconclusive means small, poorly fitted or top-dose-only effect; inactive means no such curve, though single readings can be large or run the other way; further: the source files actives as falling curves though it sought activators and does not explain the sign; nearly all actives have a fitted effect of over 65% in size
Target sequence (P80244 whole entry, looked up): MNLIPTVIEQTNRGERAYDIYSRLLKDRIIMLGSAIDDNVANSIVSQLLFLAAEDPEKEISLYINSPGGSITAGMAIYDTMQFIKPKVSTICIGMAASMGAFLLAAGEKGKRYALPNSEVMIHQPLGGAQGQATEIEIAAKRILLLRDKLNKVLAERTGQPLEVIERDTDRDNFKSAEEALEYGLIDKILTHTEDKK
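Purified B. subtilis ClpP, 10 microg/mL final in Tris/HCl pH8 with KCl, BSA, glycerol and Tween-20, cleaved an Abz/nitrotyrosine-quenched decapeptide. Fluorescence (ex 320, em 430) was read at 0 and 20 min at room temperature. Delta was normalized to 5.8 microM ADEP and DMSO/no-enzyme controls.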
GLP1R ag: agonists of human GLP-1 receptor. Potency, µM (highest dose often 45.6 µM), for inactives: at the highest dose activation, hits mostly activators. P43220. HEK293 GLP-1R CRE-luciferase, luminescence, 4-6 h; cells express a hypersensitive GLP-1R form. 380,000 compounds, 0.007% hits; further: % of control where 0% means no effect
Target sequence (P43220 whole entry, looked up): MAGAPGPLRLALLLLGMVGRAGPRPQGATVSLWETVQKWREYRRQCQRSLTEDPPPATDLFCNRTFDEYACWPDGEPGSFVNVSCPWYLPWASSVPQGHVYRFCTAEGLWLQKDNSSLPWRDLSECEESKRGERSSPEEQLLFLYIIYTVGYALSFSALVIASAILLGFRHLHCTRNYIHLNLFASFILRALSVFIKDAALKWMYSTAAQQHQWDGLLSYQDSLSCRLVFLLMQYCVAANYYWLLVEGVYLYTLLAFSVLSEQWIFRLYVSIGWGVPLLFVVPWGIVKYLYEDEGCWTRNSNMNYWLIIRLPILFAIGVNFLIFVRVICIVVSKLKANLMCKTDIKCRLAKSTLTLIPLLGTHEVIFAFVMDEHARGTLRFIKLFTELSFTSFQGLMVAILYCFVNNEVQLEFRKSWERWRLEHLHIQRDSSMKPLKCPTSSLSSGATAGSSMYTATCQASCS
GLP1R cytotox: cytotoxicity in counter-screen for GLP-1R inverse agonists | Potency, µM (highest dose often 38.3 µM), for the others: at the highest dose activity change, negative = inhibition, most hits filed as inhibitors | AID 624418 | 410,000 compounds, 0.13% hits | HEK293 cAMP-luciferase reporter cells, luminescence, 24 h;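 further: loss of luciferase light is scored as toxicity; on the % scale 0 is the no-effect control and ±100 the full control effect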
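Here, cytotoxicity is scored as loss of luminescence. The MLSMR collection was tested on cells seeded in medium containing 10% Nu serum, with a 24 hr compound exposure preceded by 12 hours of culture.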
GLP-1R inv ag: acts as inverse agonist at human GLP-1 receptor. P43220. HEK293 GLP-1R CRE-luciferase, luminescence, 24 h; GLP-1R form is constitutively active. Potency, µM (doses to about 38.3 µM), for inactives: at the top dose activity change, negative = inhibition, usual class: inhibitors. 410,000 compounds, 1.6% hits; further: on the % scale 0 is the no-effect control and ±100 the full control effect; nearly all actives have a fitted effect of over 55% in size
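Seeding at 200 cells/uL, 12 h culture, 24 hr compound treatment, then luciferase reagent and a luminescence read; cells are HEK293 stably expressing a constitutively active GLP-1R plus cAMP-responsive luciferase.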
* marks the source's active call; other numbers are inactive results; ? = inconclusive; nt = no result given; [ ] = another dose, or the depositor's remark. A selection: hits, their analogues and other compounds. The true share with any hit is near 3.2%. Unless noted, the call rests on the fitted dose curve; in most records, active means well fitted curve in the direction sought with a large enough effect; inconclusive means small, poorly fitted or top-dose-only effect, or another doubt; inactive means no such curve, though single readings can be large; an effect the other way counts as inactive or inconclusive. Potency means the concentration at half of the fitted maximal effect.

SMILES	ClpP mod	GLP1R ag	GLP1R cytotox	GLP-1R inv ag
O=C(NCc1nc2cccnc2n1Cc1ccc(F)cc1)c1ccccc1C(F)(F)F	-2%	nt	12%	-30%
CC(C)CC1NC(=O)N(CC(=O)Nc2ccc(OCc3ccccc3)cc2)C1=O (centres undefined)	nt	4%	-11%	11µM*
CCn1nc(C(=O)Nc2ccc(S(=O)(=O)Nc3ncccn3)cc2)c2ccccc2c1=O	nt	1%	3%	4%
Cc1ccc2cc3cc(C(=O)NCc4ccco4)oc3nc2c1	14µM*	-8%	-4%	23%
COC(=O)c1[nH]c2ccc(C)cc2c1NC(=O)CN1CCN(C(=O)c2ccccc2)CC1	14µM*	0%	?	-32%
Cc1cc(OCC(O)CN2CCN(c3ccccn3)CC2)cc(C)c1Cl (centres undefined)	-1%	-1%	-10%	11µM*
NS(=O)(=O)c1cc(-c2nn[nH]n2)c(NCc2cccs2)cc1Cl	nt	-5%	nt	nt
O=C(Nc1ccc(-c2nc3ccccc3[nH]2)cc1)c1ccccc1NS(=O)(=O)c1ccc(F)cc1	35µM*	-40%	-18%	?
Cc1cc(C)c[n+](CC(=O)c2cc3ccccc3oc2=O)c1	28µM*	-11%	19%	1%
C=CCNc1nc(NCc2cccc(OC)c2)c2sc(-c3ccccc3)cc2n1	20µM*	10%	?	?
CCOC(=O)c1ccc(NC(=O)c2ccc3c(c2)c(C)c(C)n3Cc2ccc(F)cc2)cc1	18µM*	nt	-14%	1%
Cc1cc(F)ccc1S(=O)(=O)Nc1ccccc1C(=O)Nc1ccccc1-c1nc2ccccc2[nH]1	32µM*	-20%	?	6.3µM*
CC(C(=O)Nc1ccc2c(c1)OCO2)N(c1ccc(Cl)cc1)S(C)(=O)=O (centres undefined)	2%	-6%	-10%	10µM*
Cc1ccc(/C=C2\OC(=O)c3ccccc32)cc1	28µM*	-16%	9%	8%
CCOC(=O)c1c(-c2ccc(OC)cc2)csc1NC(=O)CSc1ccccc1	-10%	0%	4%	4.5µM*
CCOC(=O)c1cnc2c(ccc3ccccc32)c1NCCO	28µM*	8%	-7%	-12%
CCCC(C)NC(=O)c1nc(-c2ccccc2)n(-c2ccccc2)n1 (centres undefined)	-1%	24%	-1%	8.9µM*
Cc1ccn2c(Nc3ccccc3)c(-c3c[nH]c4ccccc34)nc2c1	4%	nt	-1%	?
COc1ccc2c(c1)c1ncn(CCCN3CCOCC3)c(=O)c1n2C	11%	?	9%	0%
Cc1cc(N2CCOCC2)nc2ccc(NC(=O)CCC(=O)N3CCN(c4ccccc4)CC3)cc12	nt	14%	4%	16%
C[n+]1ccc(/C=C/c2cc[n+](C)c3ccccc23)c2ccccc21	-13%	nt	nt	nt
COc1cccc(CN2c3ccccc3-c3nc(SCC(=O)Nc4ccccc4Cl)ncc3S2(=O)=O)c1	-6%	1%	1%	-34%
O=c1cc(-c2ccccc2)oc2ccccc12	0%	?	0%	38%
COc1ccc2cc3cc(C(=O)NCc4ccccc4OC)oc3nc2c1	4%	0%	2%	8%
C[C@@](Cc1ccccc1)(NC(=O)CN)c1ccccc1	nt	1%	nt	nt
SMILES	ClpP mod	GLP1R ag	GLP1R cytotox	GLP-1R inv ag
Cc1ccc(Cl)cc1NC(=O)CSc1ccc(C(=O)O)cn1	-1%	nt	-10%	7%
CS(=O)(=O)N(CC(=O)NCCc1ccccc1)c1cc(C(F)(F)F)ccc1Cl	-3%	nt	-8%	?
COc1ccc(Cl)cc1NC(=O)c1cnc2sc(N3CCOCC3)nn2c1=O	1%	nt	6%	6%
CC(=O)N1c2ccc3ccccc3c2C(C)CC12CCCCC2 (centres undefined)	-8%	2%	17%	?
CCOc1ccc(-c2noc(-c3ccncc3)n2)cc1OCC	-12%	8%	-1%	42%
COc1ccc(-c2cccc3c2C2CC3CCN2C(=O)OCc2ccccc2)cc1 (centres undefined)	-2%	-1%	1%	22µM*
COc1ccc(/C=C/c2nccc3ccccc23)cc1OC	-10%	nt	nt	nt
COc1ccc(C2NN=C(c3c[nH]c4ccccc34)C2O)cc1 (centres undefined)	-18%	6%	-18%	?
Nc1ccccc1C(=O)Nc1cccc(C(=O)O)c1	?	1%	10%	?
C=CCn1c(Cc2cccs2)nnc1SCC(=O)c1cccc(Br)c1	1%	6%	-9%	5.6µM*
COc1ccc2oc(C(=O)Nc3nnc(C)s3)c(C)c2c1	28µM*	-1%	-14%	-18%
CCOc1ccc(/C=N/Nc2nc(C)cs2)c(O)c1	-7%	-7%	3.2µM*	4µM*
C=C1CCN([C@@H](CC(C)C)C(=O)NCc2ccc(Cl)c(Cl)c2)S(=O)(=O)c2ccccc21	-2%	-2%	3%	11µM*
OCCCN=c1cc(-c2ccccc2)oc2ccc(Cl)cc12	32µM*	-28%	?	?
COc1ccc(-c2nc3sc(CCNC(=O)C(=O)Nc4cc(F)ccc4F)c(C)n3n2)cc1	-6%	nt	1%	10%
O=C1CN(C(=O)c2ccc(S(=O)(=O)N3CCCCC3)cc2)C(c2ccc(F)cc2)c2cc(F)ccc2N1 (centres undefined)	-2%	nt	3%	?
COc1ccc(C2=NC(C)(C)N(CC(=O)Nc3cc(OC)cc(OC)c3)C2=O)cc1	-5%	nt	-3%	4%
Cc1ncc([N+](=O)[O-])n1C[C@H](O)CCl	nt	7%[19.8 µM]	nt	nt
CCOc1ccc(NC(=O)CCN2CCN(S(=O)(=O)c3cc(Cl)ccc3OC)CC2)cc1	28µM*	4%	-14%	?
CCOc1ccc(/C=C/C2=CC(C)(C)NC(=S)N2)cc1	nt	5%	5.6µM*	?
Cn1c(=O)n(C)c2cc(N3CCOCC3)c(NC(=O)c3ccc(C(C)(C)C)cc3)cc21	-2%	nt	2%	12%
O=c1c2[nH]c3ccccc3c2ncn1Cc1ccccn1	28µM*	0%	2%	12%
Cc1cc(C)c(C#N)c(N2CCCC(C(N)=O)C2)n1 (centres undefined)	3.5µM*	3%	-4%	18%
COC(=O)/C=C/C(=O)Nc1cccc(C(F)(F)F)c1	-1%	8%	?	7.9µM*
CC1(C(=O)NCc2ccccc2)Cc2c(-c3ccccc3)ccnc2O1 (centres undefined)	-1%	-4%	-28%	?
CSc1ccc(CCNC(=O)c2ccc3c(Cl)c4c(nc3c2)CCCC4)cc1	-8%	0%	-3%	-14%
